# High-throughput results as filed in PubChem BioAssay.
# TDP1 block: TDP1 (human) enzyme inhibition. Q9NUW8. recombinant TDP1, AlphaScreen DNA substrate cleavage. Potency, µM (titrated, usually from 130 µM), for inactives: at the highest dose activity change, negative = inhibition, usual class: inhibitors. 350,000 tested, 0.28% active. AID 485290; note: potency is the fitted concentration of half-maximal effect; nearly all actives have a fitted effect of over 40% in size
#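 Compounds were preincubated with Tdp1 (1 nM final) for 15 min at room temperature before substrate (15 nM final) started a 5 min reaction; beads (10 ug/ml final) were then added for 10 min before AlphaScreen detection.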
# Six1-Eya2 inh: Six1/Eya2 interaction inhibition | Q15475+O00167 | AlphaScreen GST-Six1/His-Eya2 binding, biochemical; hits give low values | activity change, % (no concentration beside the values) | 360,000 tested, 0.56% active; in the data active = activity change below about -65%; inconclusive = mostly about -30% to -63%
#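 AlphaScreen with GST-Six1 and His-Eya2 (5X mix: 250 nM and 500 nM), glutathione donor and nickel acceptor beads; buffer 50 mM Tris pH 8.0, 300 mM NaCl, 1 mM TCEP; 1 h at 37 C in the dark.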
# DT40 TDP1 CPT: growth inhibition of DT40 Tdp1-/-;hTDP1 cells with camptothecin (screen for TDP1 inhibitors); 420,000 tested, 12% active; chicken DT40 Tdp1-/-;hTDP1 cells + 20 nM CPT, ATP luminescence, 48 h; Potency, µM (series often up to 46.2 µM), for the others: top-dose activity change, negative = growth inhibition, most hits filed as inhibitors; AID 686979; note: potency is the fitted concentration of half-maximal effect; nearly all actives have a fitted effect of over 55% in size
#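 Cell growth measured by CellTiter-Glo luminescence after a minimum 48 h, 37 C compound exposure with 20 nM CPT in Tdp1-knockout DT40 cells stably expressing hTDP1, seeded 400/well; qHTS titration format.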
# IL1B secr inh: inhibitors of inflammasome signaling (IL-1 beta secretion); 360,000 tested, 4.7% active; THP-1 LPS/ATP IL-1B secretion, AlphaLISA, 16 h; hits give low values; AID 743279; activity change, % at 57.5 µM; in the data active = activity change below about -50%; inconclusive = mostly about -30% to -49%
#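 THP-1 cells pretreated 1 hr with compounds (up to 57.5 uM final), then stimulated with LPS (250 ng/mL final) plus ATP (1.25 mM final); secreted IL-1B measured by AlphaLISA after 16 hr, decreased signal indicating inhibition.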
# CtBP-E1A inh: inhibitors of CtBP/E1A interaction; AID 651724; 340,000 tested, 0.49% active; activity change, % (test concentration not listed); AlphaScreen GST-E1A/His-CtBP binding, 1536-well; hits give low values; in the data active = activity change below about -65%; inconclusive = mostly about -30% to -63%
#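 AlphaScreen with 125 nM GST-E1A and 125 nM His-CtBP (5X stocks) in Tris pH 8.0, 300 mM NaCl, BSA, Tween 20, TCEP. Compounds preincubated 2 h at 37 deg C, then glutathione donor/nickel acceptor beads added for 1 h at 37 deg C in dark.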
# TDP1 cell noCPT: qHTS for Inhibitors of human tyrosyl-DNA phosphodiesterase 1 (TDP1): qHTS in cells in absence of CPT; DT40 Tdp1-/- hTDP1 cells, no CPT, ATP luminescence, 48 h; Potency, µM (top dose mostly 46.2 µM), for the others: at the top dose activity change, negative = growth inhibition, hits mostly inhibitors; 420,000 tested, 15% active; note: potency is the fitted concentration of half-maximal effect; nearly all actives have a fitted effect of over 55% in size
#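 A cellular qHTS used chicken DT40 cells lacking endogenous Tdp1 but carrying stably transfected human TDP1. Compounds were applied without camptothecin, and cell growth kinetics were judged by ATP-dependent luminescence after ≥48 hr.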
# An asterisk follows results filed as active; ? = inconclusive; · = not tested or not shown; [ ] = dose if it differs, or a comment. Rows were chosen to be rich in hits. Some 18% of all compounds tested hit in one or more screens of this group. Unless noted, calls come from the whole dose curve; as a rule, active = well fitted curve in the direction sought with a large enough effect; inconclusive = small, poorly fitted or top-dose-only effect, or another doubt; inactive = no such curve, though single readings can be large; an effect the other way counts as inactive or inconclusive. % is set by controls: 0 for no effect and ±100 for the full control effect.
SMILES,TDP1 block,Six1-Eya2 inh,DT40 TDP1 CPT,IL1B secr inh,CtBP-E1A inh,TDP1 cell noCPT
Cc1cc(C(=O)Nc2cccc(NC(=O)c3ccco3)c2)ccc1[N+](=O)[O-],5%,-7,?,-79*,-8,?
O=C(N/N=C/c1ccc[nH]1)c1cc(-c2cccs2)nc2ccccc12,10%,?,?,15,-17,21µM*
Cc1ccc(CNC(=O)C2CC(c3ccccc3F)=NO2)cc1 (configuration not stated),1%,0,?,60,4,16µM*
COc1ccc(-c2ncccc2OC(=O)C23CC4CC(CC(C4)C2)C3)cc1,5%,5,18µM*,15,2,23µM*
CCc1c(C)nc2nc(SCc3ccccc3)[nH]n2c1=O,·,6,8%,47,8,?
O=C(c1ccccc1)N1CCC(c2nc(-c3ccc(S(=O)(=O)NCC4CCCO4)cc3)no2)CC1 (configuration not stated),-2%,-3,10µM*,-72*,7,10µM*
Cc1ccc(CNC(=O)c2c(-c3ccccc3)sc3ccccc23)o1,0%,-1,?,-25,2,16µM*
O=C(NC1CCCC1)C(NS(=O)(=O)c1cccc2nsnc12)c1ccccc1 (configuration not stated),2%,0,1%,30,-5,-12%
CCOc1ccccc1NS(=O)(=O)c1ccc2c(c1)CC(C)N2C(=O)C1CCC1 (configuration not stated),6%,·,23µM*,·,·,15µM*
Cc1ccc2c(=O)cc(C(=O)Nc3c(C(=O)c4ccc(F)cc4)oc4ccccc34)oc2c1C,-2%,·,-17%,·,·,-5%
CCOc1ccc(C2NC(=O)Cc3cc(OC)c(OC)cc32)cc1 (configuration not stated),·,9,2%,12,0,-25%
Fc1ccccc1Nc1nc(-c2ccncc2)nc2ccccc12,0%,4,3%,-7,-2,?
Clc1cccc(CN2CCCCCC2)c1,·,0,-6%,3,·,-13%
CCCCN1C2=NCCCN2c2cc(C)c(C)cc21,1%,-5,18µM*,-3,11,23µM*
N#Cc1ccc(OCC(=O)Nc2ccc(N3CCCC3)cc2)cc1,4%,-6,?,-5,·,12µM*
c1ccc(N2OCC3Cn4c(nc5ccccc54)C32)cc1 (configuration not stated),2%,5,-10%,27,4,-18%
O=C(Cc1cccc(NC(=O)C2CCN(C(=O)CCc3ccccc3)CC2)c1)Nc1cccc(C(=O)N2CCCC2)c1,3%,-4,?,-1,0,16µM*
COc1cccc(-n2ccnc2SCC(=O)Nc2ccccc2)c1,7%,-11,5.8µM*,-15,-11,8.2µM*
Cc1ccc(C(=O)NC(C)c2ccc(S(N)(=O)=O)cc2)s1 (configuration not stated),1%,0,23%,3,5,-2%
CCc1sc(C(=O)Nc2nc(C)cs2)cc1C,1%,-4,?,-9,-12,?
COC(=O)c1c(NC(=O)Cc2coc3ccc(C(C)C)cc23)sc2c1CCC2,0%,·,?,·,·,?
CCN(CC(=O)NC(=O)NCc1ccccc1)CC(=O)Nc1cc(Cl)ccc1C,-2%[56.1 µM],-2,?,-18,3,?
COc1ccc(NC(=O)N2CCc3c(sc4c3CCCC4)C2c2ccc(F)cc2)cc1 (configuration not stated),-1%,·,?,·,·,21µM*
NC(=O)CC(NC(=O)Cc1cccc2ccccc12)c1ccc(N2CCC(N3CCCC3)CC2)c([N+](=O)[O-])c1 (configuration not stated),·,2,8%,11,-8,19%
COc1c(Cl)cc(Cl)cc1/C=C(\C#N)c1nc2ccccc2[nH]1,6%,·,·,·,·,·
SMILES,TDP1 block,Six1-Eya2 inh,DT40 TDP1 CPT,IL1B secr inh,CtBP-E1A inh,TDP1 cell noCPT
CCOC(=O)Cc1c(C)nc2c(C#N)c[nH]n2c1=O,5%,?,0%,6,?,1%
COc1cc(OC)cc(C(=O)NNC(=O)CN2C(=O)NC3(CCCC3)C2=O)c1,-1%[56.1 µM],-3,-15%,-16,4,7%
Cc1ccc(NC(=O)Cn2nc(-c3ccc(F)cc3)c3cnc4ccc(C)cc4c32)cc1,10%,·,-15%,·,·,-1%
O=C(NC1CCCCC1)c1ccc2c(c1)N(Cc1ccccc1)C(=O)c1ccccc1S2,8%,·,-13%,·,·,-32%
CN(C)c1ccc(-c2ccnc3c2CC(C)(C(=O)NCCc2ccccc2)O3)cc1 (configuration not stated),·,-27,29µM*,-18,?,?
CNC(=O)c1ccc(-c2sc3nc(N4CCOCC4)c4c(c3c2N)CC(C)(C)OC4)o1,2%,0,21µM*,129,-2,18µM*
COc1cc(/C=N/Nc2nc(Nc3ccccc3)nc(-n3nc(C)cc3C)n2)cc(OC)c1OC,5%,-17,23µM*,-64*,-17,18µM*
Cc1ccc(CNC(=O)c2ccc(N3CCC4(CC3)CC(c3ccccc3)=NO4)c(NC(=O)c3ccco3)c2)cc1,·,0,?,-24,-1,?
C=C1[C@@H](O)[C@H](CC(C)C)N(Cc2ccccc2Br)S1(=O)=O,·,14,5µM*,?,·,18µM*
C[C@H]1CN([C@@H](C)CO)S(=O)(=O)c2ccc(Br)cc2O[C@@H]1CN(C)C(=O)Cc1cccnc1,·,2,16%,11,1,5%
